Assay [1] addresses Albumin (Bos taurus) (UniProt P02769). Kind of assay: bovine serum albumin binders on microarray, profiling panel, artefact control for SMM control protein annotation, biochemical, small-molecule microarray, Alexa647 label, 635/667 nm fluorescence (AID 1118).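 Note: score merges 667 nm emission intensity and signal-to-noise per printed compound spot.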 To be noted: BSA-A647 binding, fluorescence 635 nm, higher = more signal.
Assay [2] is described as follows: small-molecule microarray binders of probe aXIP, primary screen, biochemical, NeuroSMM set, 635/667 nm fluorescence (AID 1119).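 Note: probe is the protein aXip251-270 applied at 1 µg/mL to compound-printed slides; binding of probe to printed compounds measured as 667 nm fluorescence plus signal to noise.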 To be noted: higher = more signal, called active from +8 up or from −8 down.
Assay [3] in a line: small-molecule binders of probe aNOTCH3, primary screen, biochemical, small-molecule microarray, 635/667 nm fluorescence (AID 1120).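 Note: probe is a biotin-tagged antibody raised against NOTCH3 rather than NOTCH3 protein; score merges spot fluorescence near 667 nm with spot signal to noise.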 To be noted: higher = more signal.
Assay [4] in a line: small-molecule binders of probe aNOTCH2, primary screen, biochemical, small-molecule microarray, 635/667 nm fluorescence (AID 1121).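 Note: score merges feature fluorescence read at 667 nm with its signal to noise.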 To be noted: higher = more signal.
The target of assay [5] is Carbonic anhydrase 2 (Homo sapiens) (UniProt P00918). Kind of assay: CAII small-molecule binders, profiling panel, biochemical, small-molecule microarray, Alexa647-labelled CAII (AID 1122). To be noted: CAII-A647 binding fluorescence, higher = more signal.
The nature of assay [6]: COS7 lysate on small-molecule microarray, probe aHis, 635 nm (AID 1123).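 Note: z-score combines 667nm fluorescence intensity with signal-to-noise per printed compound spot.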 To be noted: COS7 cell lysate, fluorescence, higher = more signal.
A short description of assay [7]: compound binding in COS7 lysate, probe aLAP1, primary screen, cell lysate, small-molecule microarray (AID 1124).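 Note: lysate comes from COS7 cells expressing LAP1 and is applied at 0.3 µg/mL; score merges spot fluorescence near 667 nm with signal-to-noise over triplicate slides.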 To be noted: probe aLAP1, fluorescence, higher = more signal.
The subject of assay [8] is Sam68 (KHDRBS1). Kind of assay: Sam68 small-molecule binders, primary screen, biochemical, small-molecule microarray, 635 nm fluorescence (AID 1125).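 Note: score merges 667 nm channel intensity with signal to noise over triplicate slides.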 To be noted: small-molecule microarray binding, higher = more signal.
Assay [9] concerns Chordin-like protein 2 (CHRDL2). Kind of assay: CHRDL2 small-molecule binders, primary screen, biochemical, small-molecule microarray, 635 nm fluorescence (AID 1126).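 Note: printed compound slides probed with Chrdl2 protein at 4 µg/mL for 1 h at 4 C; score merges 667 nm emission intensity with signal to noise over three replicate slides.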 To be noted: small-molecule microarray binding, fluorescence 635 nm; higher = more signal.
For assay [10], the target named is Concanavalin-A (Canavalia ensiformis) (UniProt P02866). The assay is described as follows: ConA small-molecule binders, primary screen, artefact control for SMM control protein annotation, biochemical, small-molecule microarray, Alexa647 label, 635 nm (AID 1127).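 Note: z combines 667 nm emission intensity with signal-to-noise across three replicate slides.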 To be noted: ConA-A647 binding fluorescence, higher = more signal.
Assay [11] can be described thus: anti-His antibody binders, primary screen, artefact control for SMM control protein annotation, biochemical, small-molecule microarray, 635 nm fluorescence (AID 1128).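 Note: score merges feature fluorescence with signal-to-noise for each printed compound spot.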 To be noted: anti-His Alexa647 antibody binding, higher = more signal.
For assay [12], the system named is Human papillomavirus type 1a E7 protein (residues 1-88). Kind of assay: HPV1a E7 small-molecule binders, primary screen, biochemical, small-molecule microarray, residues 1-88, 635 nm (AID 1129). To be noted: small-molecule microarray binding, fluorescence 635 nm; higher = more signal.
Assay [13] deals with Focal adhesion kinase 1 (Homo sapiens) (UniProt Q05397). Kind of assay: small-molecule microarray binders of FAK, primary screen, biochemical, 635/667 nm fluorescence, BSA, DTT (AID 1130).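 Note: composite of spot emission at 667 nm and signal to noise over triplicate slides.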 To be noted: PTK2 binding, 635 nm fluorescence, higher = more signal.
Assay [14] has as its system Fibrinogen (Alexa647-labelled). Kind of assay: fibrinogen binders on compound microarrays, profiling panel, artefact control for SMM control-protein annotation, biochemical, small-molecule microarray, 635/667 nm fluorescence (AID 1131).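 Note: z-score merges 667 nm fluorescence with per-spot signal-to-noise over triplicate slides.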 To be noted: fibrinogen-A647 binding fluorescence, higher = more signal.
The target of assay [15] is Follistatin (Homo sapiens) (UniProt P19883). The assay is described as follows: follistatin binders on small-molecule microarrays, primary screen, biochemical, small-molecule microarray, 635/667 nm fluorescence (AID 1132). To be noted: FST binding, 635 nm fluorescence, higher = more signal.
Assay [16] has as its target Fibroblast growth factor 2 (Homo sapiens) (UniProt P09038). The assay is described as follows: FGF2 binders on small-molecule microarrays, primary screen, biochemical, small-molecule microarray, 635/667 nm fluorescence (AID 1133). To be noted: small-molecule microarray binding, FGF2, fluorescence 635/667; higher = more signal.
The nature of assay [17]: mitochondrial membrane potential change in A549 cells, profiling panel, cell-based, JC-1 fluorescence, basal, 24 h, 100 nL (AID 1138).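 Note: A549 lung adenocarcinoma cells under basal conditions with no added stimulus; test concentration not given here.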 To be noted: higher = more signal.
Assay [18] has as its system Lefty1. The assay is described as follows: Lefty1 binders on small-molecule microarrays, primary screen, biochemical, small-molecule microarray, 635/667 nm fluorescence (AID 1139). To be noted: small-molecule microarray binding, fluorescence 635/667; higher = more signal.
Assay [19] has as its system wheat germ agglutinin (Triticum aestivum), Alexa647-labelled. The assay is described as follows: wheat germ agglutinin binders on compound microarrays, profiling panel, artefact control for SMM control-protein annotation, biochemical, small-molecule microarray, 635/667 nm fluorescence (AID 1140).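 Note: score merges 667 nm feature emission with signal to noise over triplicate slides.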 To be noted: WGA-A647 binding, 635 nm fluorescence, higher = more signal.
In assay [20] the target is Luciferin 4-monooxygenase (Photinus pyralis) (UniProt P08659). Kind of assay: firefly luciferase enzyme inhibitors, primary screen, biochemical, luminescence, purified enzyme, 2006 set (AID 1141).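 Note: cell-free assay with purified firefly luciferase at 100 ng per well in PBS; test concentration not given here.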 To be noted: SteadyGlo luminescence, 30 min, higher = more signal, called active from +8 up or from −8 down.

SMILES strings stand for the structures. Calls of active or inactive are those of the source.

Sequence of Albumin (Bos taurus) (P02769 whole entry, looked up): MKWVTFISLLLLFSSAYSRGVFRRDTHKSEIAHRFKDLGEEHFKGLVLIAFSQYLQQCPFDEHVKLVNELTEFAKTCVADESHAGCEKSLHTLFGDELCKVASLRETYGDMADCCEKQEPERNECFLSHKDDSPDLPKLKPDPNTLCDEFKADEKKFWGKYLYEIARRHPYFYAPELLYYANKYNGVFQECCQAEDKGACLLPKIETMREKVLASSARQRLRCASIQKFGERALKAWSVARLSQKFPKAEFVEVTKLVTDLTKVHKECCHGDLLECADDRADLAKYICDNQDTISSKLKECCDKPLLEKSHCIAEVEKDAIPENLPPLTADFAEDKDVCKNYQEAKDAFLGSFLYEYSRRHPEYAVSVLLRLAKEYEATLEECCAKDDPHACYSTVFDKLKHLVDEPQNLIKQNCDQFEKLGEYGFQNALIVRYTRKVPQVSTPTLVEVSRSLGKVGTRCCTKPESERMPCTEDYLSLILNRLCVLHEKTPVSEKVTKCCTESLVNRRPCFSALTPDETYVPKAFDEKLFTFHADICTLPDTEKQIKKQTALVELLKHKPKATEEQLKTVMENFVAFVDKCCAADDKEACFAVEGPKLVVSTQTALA
Sequence of Concanavalin-A (Canavalia ensiformis) (P02866 whole entry, looked up): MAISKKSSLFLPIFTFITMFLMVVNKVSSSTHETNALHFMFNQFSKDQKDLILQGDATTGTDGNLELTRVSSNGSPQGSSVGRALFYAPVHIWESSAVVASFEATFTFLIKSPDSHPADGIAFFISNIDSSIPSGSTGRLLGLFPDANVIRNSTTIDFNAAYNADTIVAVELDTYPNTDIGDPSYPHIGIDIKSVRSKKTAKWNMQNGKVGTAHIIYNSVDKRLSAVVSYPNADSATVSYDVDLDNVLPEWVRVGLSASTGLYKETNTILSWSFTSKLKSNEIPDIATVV
Sequence of Focal adhesion kinase 1 (Homo sapiens) (Q05397 whole entry, looked up): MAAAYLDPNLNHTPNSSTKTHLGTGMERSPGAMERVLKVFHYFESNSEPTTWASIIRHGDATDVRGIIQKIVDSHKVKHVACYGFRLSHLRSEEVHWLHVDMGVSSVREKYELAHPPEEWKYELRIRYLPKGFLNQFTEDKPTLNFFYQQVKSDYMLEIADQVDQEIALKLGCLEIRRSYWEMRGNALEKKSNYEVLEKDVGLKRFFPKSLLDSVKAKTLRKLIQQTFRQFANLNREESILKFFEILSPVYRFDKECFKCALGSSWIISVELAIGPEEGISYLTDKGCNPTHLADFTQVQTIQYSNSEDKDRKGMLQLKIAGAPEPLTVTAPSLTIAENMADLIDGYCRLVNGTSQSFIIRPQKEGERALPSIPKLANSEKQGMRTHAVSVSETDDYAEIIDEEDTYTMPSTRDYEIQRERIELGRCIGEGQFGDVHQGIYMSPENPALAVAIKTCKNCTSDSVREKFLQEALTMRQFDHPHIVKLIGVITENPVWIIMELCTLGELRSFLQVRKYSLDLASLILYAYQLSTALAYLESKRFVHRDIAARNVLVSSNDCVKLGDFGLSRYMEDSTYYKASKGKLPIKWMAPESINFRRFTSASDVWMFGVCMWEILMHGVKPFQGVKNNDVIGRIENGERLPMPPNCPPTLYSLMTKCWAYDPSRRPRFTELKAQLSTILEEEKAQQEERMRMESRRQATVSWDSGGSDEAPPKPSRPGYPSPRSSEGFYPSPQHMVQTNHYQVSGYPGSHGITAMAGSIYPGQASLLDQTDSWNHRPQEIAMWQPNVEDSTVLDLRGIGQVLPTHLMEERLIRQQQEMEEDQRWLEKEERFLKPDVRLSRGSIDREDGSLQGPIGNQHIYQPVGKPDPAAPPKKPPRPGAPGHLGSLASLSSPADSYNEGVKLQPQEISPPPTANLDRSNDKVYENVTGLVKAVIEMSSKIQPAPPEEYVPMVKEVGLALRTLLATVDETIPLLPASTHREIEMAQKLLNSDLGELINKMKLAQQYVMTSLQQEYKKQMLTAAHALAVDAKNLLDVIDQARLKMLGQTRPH
Sequence of Luciferin 4-monooxygenase (Photinus pyralis) (P08659 whole entry, looked up): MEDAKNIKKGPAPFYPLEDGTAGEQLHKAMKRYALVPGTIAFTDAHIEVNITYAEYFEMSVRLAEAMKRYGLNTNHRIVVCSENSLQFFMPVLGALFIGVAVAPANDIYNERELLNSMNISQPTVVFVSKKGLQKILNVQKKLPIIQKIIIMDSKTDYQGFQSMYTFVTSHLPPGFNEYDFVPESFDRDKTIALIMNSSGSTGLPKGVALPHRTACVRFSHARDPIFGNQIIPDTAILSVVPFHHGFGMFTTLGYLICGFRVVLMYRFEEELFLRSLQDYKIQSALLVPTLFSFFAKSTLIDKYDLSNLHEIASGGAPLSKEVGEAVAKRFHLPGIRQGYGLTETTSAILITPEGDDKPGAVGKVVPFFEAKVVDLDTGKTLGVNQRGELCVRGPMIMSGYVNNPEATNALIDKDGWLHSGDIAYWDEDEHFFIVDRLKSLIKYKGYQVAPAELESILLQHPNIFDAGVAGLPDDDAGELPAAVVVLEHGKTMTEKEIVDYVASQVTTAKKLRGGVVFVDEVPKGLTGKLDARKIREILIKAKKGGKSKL
Sequence of Follistatin (Homo sapiens) (P19883 whole entry, looked up): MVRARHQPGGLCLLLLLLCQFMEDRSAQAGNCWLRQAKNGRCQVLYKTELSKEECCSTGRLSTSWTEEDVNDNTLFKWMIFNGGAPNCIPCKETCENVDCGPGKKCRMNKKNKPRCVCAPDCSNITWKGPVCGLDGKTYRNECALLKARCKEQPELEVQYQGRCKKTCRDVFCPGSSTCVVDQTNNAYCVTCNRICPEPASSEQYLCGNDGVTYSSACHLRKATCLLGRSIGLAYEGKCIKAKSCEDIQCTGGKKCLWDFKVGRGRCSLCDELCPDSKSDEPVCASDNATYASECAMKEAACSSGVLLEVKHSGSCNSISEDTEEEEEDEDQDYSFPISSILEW
Sequence of Fibroblast growth factor 2 (Homo sapiens) (P09038 whole entry, looked up): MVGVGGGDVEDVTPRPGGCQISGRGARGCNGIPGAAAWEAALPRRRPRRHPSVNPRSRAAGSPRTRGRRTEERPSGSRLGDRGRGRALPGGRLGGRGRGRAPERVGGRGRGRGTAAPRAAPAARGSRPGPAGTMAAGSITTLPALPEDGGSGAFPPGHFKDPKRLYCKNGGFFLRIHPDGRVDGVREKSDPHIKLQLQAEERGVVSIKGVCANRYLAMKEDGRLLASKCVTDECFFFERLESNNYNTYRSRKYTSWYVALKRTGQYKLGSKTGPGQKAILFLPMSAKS

In the case of `C=CCC(OC(C)=O)[C@@H]1[C@@H](N(Cc2cccc3ccccc23)C(=O)c2cccc3ccccc23)c2cc(OCCCO)ccc2N1C(=O)c1ccc(-c2ccccc2)cc1` (stereo not given in full), the composite z-score is -0.0704 in [1]; 0.122 in assay [3]; -0.143 in [4]; 0.115 in [5]; 0.888 in assay [6]; -0.35 in assay [7]. In addition, the composite z-score in [8] was -0.159; in assay [9], 0.25; in assay [10], -0.132; in assay [11], -0.123; in assay [12], -0.14; in [13], 0.0614. The composite z-score in assay [14] was 0.643; in [15] it was 0.693; in assay [16], 0.497; in [18], 0.0548; in assay [19], 0.0915. In addition, the composite Z-score in assay [2] was -0.0014 (inactive). Moreover, the figures for the z-score in [17] and in assay [20] were -0.338 and 0.337 (inactive), respectively.
As to `CCOC(=O)C1=CC[C@@H](c2cccc(Cl)c2)N(S(=O)(=O)c2ccc(C)cc2)C1`, the composite z-score in assay [1] was 0.839; in assay [3] it was -0.0661; in [4], -0.0488; in assay [5] it was 0.685; in [6], 2.15; in assay [7] it was 0.568. Besides, the composite z-score stood at 0.674 in assay [8]; 0.0917 in assay [9]; 0.721 in assay [10]; 1.66 in assay [11]; 1.14 in [12]; 0.399 in assay [13]. Moreover, the composite z-score was -0.112 in [14]; 0.191 in assay [15]; -0.0072 in assay [16]; -0.345 in assay [18]; 0.844 in assay [19]. In addition, the composite Z-score in assay [2] is -0.659 (inactive). The z-score is 2.48 in [17] and -2.75 (inactive) in [20].
On to `CCCCC=C[C@@H](NC(=O)c1ccc(-c2ccccc2)cc1)c1ccccc1`, for which the composite z-score in assay [1] came to 0.43; in assay [3], 0.112; in assay [4] it was 0.0065; in assay [5], 0.641; in [6] it was 1.08; in assay [7] it was 1.01. The composite z-score was 1.07 in assay [8]; -0.309 in assay [9]; 0.933 in [10]; 0.512 in assay [11]; 1.19 in [12]; 0.416 in [13]. The composite z-score in assay [14] is 0.413; in assay [15] it was -0.107; in assay [16] it was -0.0601; in assay [18], -0.217; in assay [19], 0.535. Besides, the composite Z-score in assay [2] was 0.516 (inactive). Further, the z-score in assay [17] was -0.428; in assay [20], 2.01 (inactive).
`COc1ccc(-c2nc(-c3ccccc3)c3c(c2C)CO[Si]3(C(C)C)C(C)C)cn1`: the composite z-score is -0.475 in assay [1]; -0.126 in [3]; -0.0921 in assay [4]; 0.0924 in [5]; 0.583 in assay [6]; -0.209 in assay [7]. Besides, the composite z-score in [8] is 0.152; in assay [9] it was 0.151; in assay [10] it was -0.209; in [11] it was -0.479; in assay [12], 0.081; in assay [13] it was 0.268. For the same molecule, the composite z-score was -0.579 in assay [14]; 0.16 in assay [15]; 0.639 in [16]; 0.402 in assay [18]; 0.0463 in [19]. In addition, in assay [2], the composite Z-score is 0.428 (inactive). In addition, the z-score in assay [17] was -0.0772; in [20], 0.431 (inactive).
For `CN1C(=O)C2C=CC(C(O)COCc3ccccc3)N(N(c3ccccc3)c3ccccc3)C2C1=O` (stereo not given), the composite z-score in assay [1] is 0.319; in assay [3], 0.227; in assay [4], -0.0173; in assay [5], 0.412; in [6], 1.62; in assay [7], 0.0687. For the same molecule, the composite z-score was 1.05 in assay [8]; -0.571 in assay [9]; 0.671 in assay [10]; 0.087 in assay [11]; 1.19 in assay [12]; 0.75 in [13]. Moreover, the composite z-score in assay [14] was 0.56; in [15] it was 0.265; in assay [16], -0.483; in assay [18], 0.216; in assay [19], 0.508. For the same molecule, the composite Z-score in [2] was 0.453 (inactive). Moreover, the values for the z-score in assay [17] and in assay [20] were 1.12 and -1.06 (inactive), respectively.

For the origin of these results see PubChem BioAssay.
